# Assay results taken from the supplement of paper PMC13380429.
# Values without a mark were called inactive.
# System: Vero E6 infected with SARS-CoV-2
# Experiment: inhibition of SARS-CoV-2 cytopathic effect; higher = more antiviral protection, active = above 15
# Settings: 48 h
SMILES,inhibition of SARS-CoV-2 cytopathic effect (1 nM),inhibition of SARS-CoV-2 cytopathic effect (8.33 nM),inhibition of SARS-CoV-2 cytopathic effect (100 nM),inhibition of SARS-CoV-2 cytopathic effect (833.33 nM),inhibition of SARS-CoV-2 cytopathic effect (10000 nM)
Clc1ccc(C(OCCN2CCCCC2)c2ccccc2)cc1 (stereo not given) [cloperastine],-0.8%,-0.73%,0.64%,-3.95%,-8.21%
OCC(O)CN1CCN(c2ccccc2)CC1 (stereo not given) [dropropizine],-2.5%,-2.56%,-2.71%,-2.45%,-3%
CCCCCCCCCCCC1=C(O)C(=O)C=C(O)C1=O [embelin],0.27%,-0.22%,-1.48%,-2.76%,-6.88%
O=[N+]([O-])c1cn2c(n1)OC[C@@H](OCc1ccc(-c3ccc(OC(F)(F)F)cc3)nc1)C2,1.33%,-0.87%,-0.57%,4.38%,0.34%
CS(=O)(=O)CCNCc1ccc(-c2ccc3ncnc(Nc4ccc(OCc5cccc(F)c5)c(Cl)c4)c3c2)o1 [lapatinib],-1.4%,0.42%,-3.11%,-11.4%,-7.81%
COc1ccccc1C(=O)Nc1cccc(NC(=O)c2cccc(C)c2)c1,1.89%,2.12%,2.82%,0.39%,1.77%
COC(=O)C1=C(C)NC(C)=C(C(=O)OC(C)C)[C@@H]1c1cccc2nonc12 [isradipine],0.75%,2.79%,1.21%,2.05%,1.88%
CN(C)C[C@H](O)Cn1c2ccc(Br)cc2c2cc(Br)ccc21 (racemic) [wiskostatin],-2.04%,-1.61%,0.88%,-1.26%,57.3% (active)
NCCCC[C@H](N[C@@H](CCc1ccccc1)C(=O)O)C(=O)N1CCC[C@H]1C(=O)O [lisinopril],0.42%,0.67%,0.78%,0.97%,1.56%
CO[C@H]1CC=C2CCN3CCC4=C(CC(=O)OC4)[C@]23C1,1.56%,-0.91%,1.32%,0.73%,1.37%
CC(C)(O)CNc1nc(Nc2ccnc(C(F)(F)F)c2)nc(-c2cccc(C(F)(F)F)n2)n1 [enasidenib],-2.39%,-0.28%,-1.11%,-2.37%,-1.07%
O=C1C(=O)N(Cc2ccc(Cl)c(Cl)c2)c2ccccc21 [apoptosis-activator-II],1.74%,-0.59%,-1.07%,-3.55%,-3.11%
CC[C@H](c1ccc(O)cc1)[C@@H](CC)c1ccc(O)cc1 [hexestrol],-3.59%,-0.58%,-0.76%,-3.14%,2.9%
C=C1/C(=C\C=C2/CCC[C@]3(C)[C@@H]([C@H](C)CCCC(O)(C(F)(F)F)C(F)(F)F)CC[C@@H]23)C[C@@H](O)C[C@@H]1O [falecalcitriol],-0.53%,0.41%,-1.28%,0.88%,-2.37%
CCCNC(C)(C)COC(=O)c1ccccc1 [meprylcaine],2.21%,-2.34%,-2.33%,-1.75%,-5.76%
COc1ccncc1C(=O)NC(=O)Nc1ccc(-c2ccccc2)c(C(F)(F)F)c1 [S1P1-agonist-III],-0.34%,-0.01%,-0.43%,-0.2%,-2.64%
O=C1c2ccccc2C(=O)C1c1ccc(Br)cc1 [bromindione],-0.87%,2.1%,-2.65%,1.04%,0.05%
COc1ccc(CCN(C)CCCC(C#N)(c2cc(OC)c(OC)c(OC)c2)C(C)C)cc1OC (stereo not given) [gallopamil],-0.29%,0.76%,-0.41%,0.33%,-2.43%
